# Screening results as filed in PubChem.
# In the library only some 1.5% were active in any assay of this set; here they are far more common.
# miR-122 sensor = miR-122 inhibition in Huh7 cells | Huh7 miR-122 Renilla luciferase sensor, 48 h; neutral wells = 0, positive control = 100 | activation (reporter increase), % at 12.5 µM | 340,000 compounds, 0.3% hits | AID 602342;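 active means mean replicate activation score at least 90 and every replicate individually at or above 90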;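 further: higher luciferase means less miR-122 activity so hits act as miR-122 inhibitors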
# RAD52 inh = blocks human RAD52 DNA annealing | P43351 | recombinant RAD52 DNA annealing, FRET fluorescence | inhibition, % at 18.7 µM | 360,000 compounds, 0.46% hits;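 active means every replicate showing at least 50% inhibition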
# AF4-AF9 inh = inhibitors of human MLL-AF4/AF9 interaction | P42568 | AlphaScreen, biotin-AF4 peptide binding to FLAG-AF9 | inhibition, % at 10 µM | 350,000 compounds, 0.47% hits | AID 651704;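 active means every replicate reaching a set inhibition limit, whatever the replicate mean, cut at about 25% in these data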;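 further: 0% = plate neutral control median and 100% = total signal loss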
# CASP6 VEID inh = blocks human caspase-6 cleavage activity; inhibition, % at 12.5 µM; 350,000 compounds, 0.53% hits; P55212; AID 686996; purified caspase-6, Z-VEID-R110 cleavage fluorescence;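 active means mean inhibition across replicates at least about 35%, with every replicate also reaching that limit, limit read from the data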;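 further: 0% = median of neutral control wells and 100% = no fluorescence left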
# NSD2 inh = inhibitors of human histone methyltransferase NSD2; O96028; NSD2 peptide methylation, AlphaScreen, 120 min; inhibition, % at 12.5 µM; 310,000 compounds, 0.54% hits; AID 743445; in the data active means inhibition above about 50%
# AlphaScreen art = interferes with AlphaScreen signal, flagging NSD2 false positives | shares compounds with NSD2 inh | AC35, µM (titrated, usually from 10 µM), for the others: top-dose activity change, negative = signal loss | 1,500 compounds, 9.4% hits | AID 1053174 | AlphaScreen artifact counterscreen, preloaded methylated H4 peptide; call rule not given here
# An asterisk follows results filed as active; i = inactive; . = no result shown; [ ] = another dose, or the depositor's remark.
SMILES,miR-122 sensor,RAD52 inh,AF4-AF9 inh,CASP6 VEID inh,NSD2 inh,AlphaScreen art
CCCNC(=O)N1C[C@@H](O)COC[C@@H]2O[C@@H](CC(=O)N[C@H]3CCN(Cc4ccccc4)C3)CC[C@H]21,-0.8[16.7 µM],7.2,-1.1,-0.2,.,.
CSc1ccc(C(=O)C2CCCN(C(=O)c3ccc4c(c3)OCO4)C2)cc1 (configuration not stated),-0.9,-4.6,1.8,0.6,-0.4,.
CCOCCCNC(=O)c1cc2c(s1)-c1ccccc1SC2,0.1,-27.5,-2.5,-0.6,0.9,.
CCOc1ccc(S(=O)(=O)N2CCCC(C(=O)NCCN3CCOCC3)C2)cc1Cl (configuration not stated),-5.2,-3.4,0.1,-0.2,83.4*,1.4%
COc1ccc(S(=O)(=O)N[C@@H]2CC[C@@H](CC(=O)N3CCN(c4ccccc4)CC3)O[C@@H]2CO)cc1,.,-0.6,1.7,1.0,.,.
CC1(C)NC(=O)N(CCOCCOc2c(Cl)cc(Cl)cc2Cl)C1=O,-3.1,.,.,.,124.9*,-4.8%
COc1cc(/C=N/n2c(C)nnc2C)cc(OC)c1OC,2.1,.,.,.,82.7*,-2.0%
CC1CN(Cc2nc3c(c(=O)n(C)c(=O)n3C)n2CCCc2ccccc2)CC(C)O1 (configuration not stated),-7.3,.,.,.,109.0*,0.3%
O=C1CC(C(=O)N2CCc3ccccc32)CN1c1ccccc1 (configuration not stated),-10.7,1.3,0.4,0.4,80.2*,-1.7%
C[C@H]1CN([C@@H](C)CO)S(=O)(=O)c2ccc(/C=C/c3ccccc3)cc2O[C@@H]1CN(C)C(=O)NC1CCCC1,15.2[16.7 µM],-6.7,8.2,0.7,.,.
O=c1[nH]nc(Br)c(=O)n1C(c1ccccc1)c1ccccc1,.,1.7,-0.6,3.5,51.4*,-4.7%
O=C1c2ccccc2C(=O)c2c1ccc(C(=O)N1CCCCC1)c2NCCO,14.9,.,.,.,.,.
COc1ccc2c3c(n(C)c2c1)[C@H](CO)N(C(=O)C1CCCC1)CC31CCN(C(=O)CC2CC2)CC1,.,1.5,0.1,3.7,.,.
C/C(=N\NC(=O)c1nnn(-c2nonc2N)c1C)c1ccc(-c2ccccc2)cc1,-0.9,-5.4,-2.6,-8.1,98.8*,-1.2%
O=C(Nc1cccnc1)c1ccc(COc2ccccc2Cl)o1,4.2,.,.,.,126.7*,-1.3%
C=CCn1c(=N)n(CC(=O)c2cccc([N+](=O)[O-])c2)c2ccccc21,.,-3.9,5.4,-0.3,-0.4,.
CC(=O)N(C)C[C@@H]1Oc2cc(-c3ccc(C#N)cc3)ccc2S(=O)(=O)N([C@@H](C)CO)C[C@H]1C,-0.8[16.7 µM],5.3,-3.0,-0.2,.,.
CC(=O)N=Cc1c(C)c(C#N)c(=O)n(C)c1O,.,-74.1,0.3,31.0,100.7*,-4.7%
COc1ccc2nc(NC(=O)CS(=O)(=O)c3ccc(C)cc3)sc2c1,-6.2,3.1,0.0,6.0,68.8*,-0.8%
O=C(NCC1CCCCC1)C1(CC2CC(c3cccc(Br)c3)=NO2)CCNCC1 (configuration not stated),-17.2,-2.6,6.7,-0.6,.,.
COc1cccc2sc3cc(C#CC4(O)CCCCC4)ccc3c(=O)c12,3.2,-109.5,-2.0,1.0,.,.
Cc1nnc(N/N=C\c2ccc(-c3cccc(C(=O)O)c3)o2)n1N,.,-7.3,-3.9,12.6,95.4*,3.5%
O=C(C[C@H]1CC[C@H]2[C@@H](COC[C@@H](O)CN2C(=O)Nc2cc(Cl)cc(Cl)c2)O1)NCC1CCCCC1,0.4[16.7 µM],17.2,-1.3,0.1,.,.
COC(=O)C[C@@H]1CC[C@H](NC(=O)Nc2ccc(C(F)(F)F)cc2)[C@H](CO)O1,.,3.9,-0.5,-1.0,.,.
CC(=O)C1=C(O)C(=O)N(CCc2c[nH]c3ccccc23)C1c1ccco1 (configuration not stated),3.4,.,.,.,60.8*,3.5%
SMILES,miR-122 sensor,RAD52 inh,AF4-AF9 inh,CASP6 VEID inh,NSD2 inh,AlphaScreen art
O=C(NNS(=O)(=O)c1ccc(F)cc1F)c1csc(-c2cccnc2)n1,.,-6.5,0.2,6.1,54.2*,-7.4%
CC1OC(Nc2cccc3ccccc23)C(O)C(O)C1O (configuration not stated),3.6,.,.,.,64.6*,-1.7%
CCNC(=O)[C@@H]1[C@@H](CO)[C@@H]2Cn3c(ccc(-c4ccc(F)cc4)c3=O)[C@@H]2N1Cc1cc(F)ccc1F,-3.6[16.7 µM],-3.5,3.1,-1.2,.,.
CCN(CC)CCCNc1nc(-n2nc(C)cc2C)nc2sc3c(c12)CC(C)(C)OC3,.,7.8,2.8,-11.8,75.6*,-4.8%
COc1ccc2c3c(n(C)c2c1)[C@@H](CO)N(C)CC31CCN(C(=O)C2CCC2)CC1,.,-25.6,0.2,.,.,.
C[C@@H]1CN([C@H](C)CO)C(=O)c2cc(/C=C/c3ccccc3)cnc2O[C@@H]1CN(C)S(C)(=O)=O,3.3[16.7 µM],12.9,-1.0,2.6,.,.
Cc1cccc(N(CC(=O)NC2CCCCC2)C(=O)c2csnn2)c1,-1.1,-3.2,-2.1,1.0,-3.7,.
O=C1O[C@@H](c2ccccc2)[C@@H](c2ccccc2)N2[C@@H](c3ccc(O)cc3)[C@]3(C(=O)Nc4ccc(C#CC5=CCCCC5)cc43)[C@@H](C(=O)O)[C@H]12,.,-17.8,5.9,30.2,.,.
COc1ccccc1S(=O)(=O)Nc1ccc2c(c1)OC[C@@H](C)NC[C@H](C)[C@@H](OC)CN(C)C2=O,7.9[16.7 µM],-12.3,-3.4,0.7,.,.
O=C(CSc1nc2ccccc2n1CCc1ccccc1)N1CCOCC1,.,-5.6,-2.1,0.1,0.7,.
CC(=O)N(C)C[C@H]1Oc2cc(-c3ccccc3)ccc2S(=O)(=O)N([C@@H](C)CO)C[C@H]1C,-22.8[16.7 µM],-13.1,0.3,1.5,.,.
COC(=O)c1ccc(COc2ccc(C)cc2[N+](=O)[O-])o1,0.7,-11.3,.,-0.8,1.5,.
CO[C@@H]1CN(C)C(=O)c2ccc(NC(=O)c3cnccn3)cc2OC[C@@H](C)N(CC2CC2)C[C@@H]1C,.,-3.4,-3.5,0.3,.,.
O=C(OCCOCCN=C1NS(=O)(=O)c2ccccc21)c1ccccc1,-5.1,-9.8,0.5,0.0,5.0,.
C[C@@H]1CN([C@H](C)CO)C(=O)c2cccc(NC(=O)NC3CCCCC3)c2O[C@@H]1CN(C)S(=O)(=O)c1cccs1,-18.9[16.7 µM],-4.7,-0.3,1.7,.,.
O=C(NC1CCCC1)c1cc(-c2ccc(Cl)cc2Cl)on1,-3.1,-9.6,2.0,.,88.6*,-7.3%
OC(COc1ccc2ccccc2c1Cl)CN1CCOCC1 (configuration not stated),6.3,.,.,.,85.8*,-2.9%
Cc1cc(C)cc(NC(=O)C2C3C=CC4(O3)C2C(=O)N(CCCN2CCCC2)C4C(=O)NC2CCCC(C)C2C)c1 (configuration not stated),0.5,-12.3,1.5,-9.4,50.3*,2.7%
O=C(Cc1ccc(Cl)cc1)Nc1ncc([N+](=O)[O-])s1,.,-15.1,-2.2,0.0,3.1,.
Cc1ccn2c(=O)nc(SCC(=O)N3CCCC3)nc2c1,2.8,-12.7,-0.1,4.0,4.4,.
O=C(c1ccccc1)c1c2c(cc3sc4ccccc4[n+]13)-c1cccc3cccc-2c13,37.3,.,.,.,.,.
C=CCOCC(O)Cn1c(N2CCCC2)nc2c1c(=O)n(C)c(=O)n2C (configuration not stated),-4.6,-6.6,2.1,-3.4,53.0*,-0.2%
CC(=O)N1CCc2cc(Br)cc(S(=O)(=O)NCCCN(C)Cc3ccccc3)c21,21.2,-10.2,-0.5,-17.8,125.4*,0.2%
